Measurements as given in PubChem BioAssay (NCI).
Compounds without any hit were thinned out: in the full panel of roughly 83,000, 20% have a hit.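 Testing used 96-well plates and a 48-hour single-concentration exposure. Example: -40 means 40% of the starting cells died.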 Values without a mark were called inactive. Activity calls are given as the source filed them.

These compounds were tested on HT29 colon (assay: NCI-60 one-dose screen, 48 h (100 = growth as untreated, 0 = no growth, -100 = all killed)). Details: 10 µM unless noted.
Protocol: Growth inhibition of the HT29 human tumor cell line is measured as a screen for anti-cancer activity. Cells are grown in 96 well plates and exposed to the test compound for 48 hours. Compounds are tested at a single concentration, which is 10^-5 M for most compounds. The reported endpoint is percent growth (GI% or GIPRCNT), where numbers from 0 - 100% represent growth inhibition, and numbers from -100% - 0 represent cell death. For example, a value of 40 represents 60% growth inhibition. A value of 0 means no net growth occurred over the course of the experiment. A value of -40 indicates 40% of cells at the beginning of the experiment died by the end of the experiment. A value of -100 means all cells are dead at the end of the experiment.
NCI-60 Human Tumor Cell Lines Screen was performed using the standard one-dose NCI protocol, which is described in more detail at https://dtp.cancer.gov/discovery_development/nci-60/default.htm.
Compounds with GIPRCNT values below 10 were considered active. Activity score was based on GIPRCNT using the following formula: […]
Score is 0 for GIPRCNT values of 100 or above, 50 for GIPRCNT values of 0, and 100 for GIPRCNT values of -100.

Row | SMILES | growth
1 | O=C(NCc1cccnc1)c1cc(-c2csc3c(=O)cc(N4CCOCC4)oc23)cc2c1OCCO2 | 18%
2 | CS(=O)(=O)c1ccc(-c2nc3cc(Cl)ccc3n2CC(=O)NO)cc1 | 95.6%
3 | O=C(Oc1ccc[nH]c1=O)c1cc([N+](=O)[O-])cc([N+](=O)[O-])c1 | 112%
4 | O=C1NCC(=O)N(Cc2ccco2)[C@H]1Cc1ccccc1 | 103%
5 | c1ccc([P+](CCCc2n(Cc3ccc4ccccc4c3)c3ccccc3[n+]2Cc2ccc3ccccc3c2)(c2ccccc2)c2ccccc2)cc1 | 23.9%
6 | COc1cccc(/C=C2\COc3ccc(O)cc3C2=O)c1OC | 19.2%
7 | CCc1cc(Cc2cc(CC)cc(C(C)(C)C)c2O)c(O)c(C(C)(C)C)c1 | 23.3%
8 | COc1cc2cc(Oc3ccc(NC(=O)Nc4cc(C(F)(F)F)cc(C(F)(F)F)c4)cc3)c(C)nc2cc1OCCN1CCCCC1 | -64.8% (active)
9 | C[C@H]1[C@H](C)CC[C@]2(C(=O)N3CCN(C)CC3)CC[C@]3(C)C(=CC[C@@H]4[C@@]5(C)C/C(=C/c6cccnc6)C(=O)C(C)(C)[C@@H]5CC[C@]43C)[C@H]12 | -79.3% (active)
10 | COc1cc2c(cc1OC)-c1ccc3cc4c(cc3c1N(CCN1CCCC1)C2)OCO4 | -51.2% (active)
11 | Clc1ccc(-c2nnc(Cn3ccnc3)o2)cc1 | 102%
12 | COC1(CC[C@@H](C)COC2OC(CO)C(O)C(O)C2O)O[C@H]2C[C@H]3[C@@H]4CC=C5C[C@@H](OC6OC(CO)C(OC7OC(C)C(O)C(O)C7O)C(O)C6OC6OC(C)C(O)C(O)C6O)CC[C@]5(C)[C@H]4CC[C@]3(C)[C@H]2[C@@H]1C (stereo not given in full) | -76.6% (active)
13 | CN1C[C@@H](c2ccc(Cl)cc2)[C@]2(NC(=S)N(c3ccccc3)C2=O)[C@@]12C(=O)NC1C=CC(Br)=C[C@H]12 (stereo not given in full) | 61.5%
14 | NS(=O)(=O)c1cn(-c2ncnc3nc[nH]c23)ccc1=O | 101%
15 | Cc1c2c(cn1Cc1ccccc1)CCc1cn[nH]c1-2 | 94.5%
16 | NC(N)=N/N=C(/c1ccccc1)c1ccccc1F | 8.59% (active)
17 | O=C1NC(=S)S/C1=C\N1N=C(c2ccc(Cl)cc2)CC1c1ccc(F)cc1 (stereo not given) | 85.5%
18 | Cc1[nH]c(-c2nc3ccccc3[nH]2)c(C)c1C(=O)NNc1ccc(Cl)cc1 | 104%
19 | CCN(CC)CC(O)CNc1c2ccc(Cl)cc2nc2ccc(OC)cc12 (stereo not given) | -4.13% (active)
20 | O=C1CSC(c2ccccc2O)N1c1nnc(Cn2cnnc2)o1 (stereo not given) | 99.1%

Row | SMILES | growth
21 | CNC(=O)c1cc(Oc2ccc3nc(NC(=O)Nc4cc(C(F)(F)F)cc(C(F)(F)F)c4)sc3c2)ccn1 | -71.3% (active)
22 | Cc1cc(-c2ccc(N(C)C)cc2)c2sc(=O)[nH]c2n1 | 70%
23 | NC(=O)CC1(O)C=C(Br)C(=O)C(Br)=C1 | 75.8%
24 | O=C1CC(c2ccc3c(c2)OCO3)Nc2cc3c(cc21)OCO3 (stereo not given) | 1.47% (active)
25 | CC(=O)c1ccc2c(c1)CCN2 | 101%
26 | COc1cc(C(=O)/C=C/c2c(-c3ccc(F)cc3)nc3ncccn23)cc(OC)c1OC | 38.2%
27 | CC1=CC(=O)C(C(C)C)=CC1=Nc1cc(Br)c(O)c(Br)c1 | 66.2%
28 | CCN(CC)CCCNC(=O)c1ccc(N)cc1 | 100%
29 | CCCCOc1nc2ccc(Cl)cc2cc1/C=C/C(=O)/C=C1/CC(c2cc3cc(Cl)ccc3nc2OCCCC)Nc2ccccc2N1 (stereo not given) | 101%
30 | CC(=O)c1cc2c(o1)C(=O)c1ccccc1C2=O | -18.3% (active)
31 | C#C[C@]1(O)CC[C@H]2[C@@H]3CC=C4c5sc(N=C(N)N)nc5CC[C@]4(C)[C@H]3CC[C@@]21C | -0.997% (active)
32 | COc1ccc(/C=C2\COc3ccc(O)cc3C2=O)c(OC)c1 | 38.2%
33 | NC(=S)N/N=C/C(=O)O | 80%
34 | Nc1c(-c2nc3ccccc3c(=O)[nH]2)nnn1-c1ccc(Cl)cc1 | 68.7%
35 | O=c1oc2ccc(Cl)cc2cc1-c1cs/c(=N/N=C\c2ccc(Cl)cc2)n1/N=C/c1ccc(Cl)cc1 | 91.8%
36 | CCCn1nc(-c2ccccc2)c2c(-c3ccccc3)onc2c1=O | 43.1%
37 | CCCCN1CCN(c2ccc3nc(-c4ccc5nc(-c6ccc(OCC)c(OCC)c6)[nH]c5c4)[nH]c3c2)CC1 | -20.8% (active)
38 | O=C(Nc1ccccc1Cl)OCCN1CCOCC1 | 75.9%
39 | O=S(=O)(NCCNc1cc(-c2c(-c3cccc(O)c3)nc3sccn23)ccn1)c1ccc(Cl)cc1 | 65.7%
40 | CCC(O)(C(c1ccccc1)c1ccccn1)C(c1ccccc1)c1ccccn1 (stereo not given) | 102%
